According to PubChem BioAssay AID1159580 (chemical genetic matrix, 2015):
Screen size: about 5,500 compounds; about 2,000 (36%) were called active. Roughly 18% stayed inconclusive and do not appear here. Rule as the data show it: active = normalized growth mostly below about 0.91 (no sharp cut-off); inconclusive = no clear call, values can overlap the other calls; inactive = mostly above about 0.92. This is one part of the list.

Assay: chemical genetic growth profiling, strain panel (AID 1159580);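 also: tested at 20 µM; growth read once vehicle control cultures reached saturation at 30 °C; 1 = growth at the plate median or of vehicle wells; lower values mean less growth of the strain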
Details: growth OD

Measured: normalized growth

CC1CC[C@@]2(OC1)O[C@H]1CC3C4CC[C@@H]5C[C@@H](O)CC[C@]5(C)C4CC[C@]3(C)[C@H]1[C@@H]2C (some centres not stated)
inactive: S. cerevisiae deletion strains, locus YJR066W, strain TOR1, active compounds read low 0.937 | S. cerevisiae deletion strains, locus YJR075W, strain HOC1, active compounds read low 1.03 | S. cerevisiae deletion strains, locus YKL009W, strain mrt4, active compounds read low 0.988 | S. cerevisiae deletion strains, locus YKL068W, active compounds read low 0.985 | S. cerevisiae deletion strains, locus YKL085W, strain MDH1 (second series), active compounds read low 0.969 | S. cerevisiae deletion strains, locus YKL085W, strain MDH1, active compounds read low 0.969 | S. cerevisiae deletion strains, locus YKL160W, strain elf1, active compounds read low 1.02 | S. cerevisiae deletion strains, locus YKL190W, strain CNB1, active compounds read low 1.03 | S. cerevisiae deletion strains, locus YKR001C, strain vps1, active compounds read low 1.01 | S. cerevisiae deletion strains, locus YKR026C, strain gcn3, active compounds read low 1.03 | S. cerevisiae deletion strains, locus YLL026W, active compounds read low 1.02 | S. cerevisiae deletion strains, locus YLL041C, strain sdh2, active compounds read low 1.02 | S. cerevisiae deletion strains, locus YLR027C, strain aat2, active compounds read low 1.05 | S. cerevisiae deletion strains, locus YLR039C, strain RIC1, active compounds read low 1.09 | S. cerevisiae deletion strains, locus YLR058C, strain SHM2, active compounds read low 1.04 | S. cerevisiae deletion strains, locus YLR102C, strain apc9, active compounds read low 1.01 | S. cerevisiae deletion strains, locus YLR113W, strain HOG1, active compounds read low 0.996 | S. cerevisiae deletion strains, locus YLR221C, strain rsa3, active compounds read low 1.03 | S. cerevisiae deletion strains, locus YLR258W, strain gsy2, active compounds read low 1.03 | S. cerevisiae deletion strains, locus YLR262C, strain YPT6 (second series), active compounds read low 0.987 | S. cerevisiae deletion strains, locus YLR268W, strain sec22, active compounds read low 1.02 | S. cerevisiae deletion strains, locus YLR320W, strain mms22, active compounds read low 1.04 | S. cerevisiae deletion strains, locus YLR330W, strain CHS5, active compounds read low 1.02 | S. cerevisiae deletion strains, locus YLR342W, strain FKS1 (second series), active compounds read low 1.03 | S. cerevisiae deletion strains, locus YLR342W, strain FKS1, active compounds read low 1.03 | S. cerevisiae deletion strains, locus YLR370C, strain arc18, active compounds read low 1.02 | S. cerevisiae deletion strains, locus YLR371W, strain rom2, active compounds read low 1.01 | S. cerevisiae deletion strains, locus YLR384C, strain iki3, active compounds read low 1.01 | S. cerevisiae deletion strains, locus YLR418C, strain cdc73, active compounds read low 1.04 | S. cerevisiae deletion strains, locus YML016C, strain PPZ1, active compounds read low 1.02 | S. cerevisiae deletion strains, locus YML032C, strain rad52, active compounds read low 1.01 | S. cerevisiae deletion strains, locus YML120C, strain ndi1, active compounds read low 1.04 | S. cerevisiae deletion strains, locus YML124C, strain tub3, active compounds read low 0.998 | S. cerevisiae deletion strains, locus YMR058W, strain fet3, active compounds read low 1.02 | S. cerevisiae deletion strains, locus YMR078C, strain ctf18, active compounds read low 0.998 | S. cerevisiae deletion strains, locus YMR125W, strain sto1, active compounds read low 1.04 | S. cerevisiae deletion strains, locus YMR129W, active compounds read low 1.01 | S. cerevisiae deletion strains, locus YMR205C, strain PFK2, active compounds read low 1.02 | S. cerevisiae deletion strains, locus YMR223W, strain ubp8, active compounds read low 1 | S. cerevisiae deletion strains, locus YMR231W, strain pep5, active compounds read low 1.02 | S. cerevisiae deletion strains, locus YMR307W, strain GAS1, active compounds read low 1.21 | S. cerevisiae deletion strains, locus YNL067W, strain RPL9B, active compounds read low 1.03 | S. cerevisiae deletion strains, locus YNL071W, strain lat1, active compounds read low 1.04 | S. cerevisiae deletion strains, locus YNL183C, strain NPR1, active compounds read low 0.941 | S. cerevisiae deletion strains, locus YNL209W, strain ssb2, active compounds read low 1.01 | S. cerevisiae deletion strains, locus YNL233W, strain BNI4, active compounds read low 1.07 | S. cerevisiae deletion strains, locus YNL248C, strain rpa49, active compounds read low 1.02 | S. cerevisiae deletion strains, locus YNL250W, strain rad50, active compounds read low 1.05 | S. cerevisiae deletion strains, locus YNL271C, strain bni1, active compounds read low 1 | S. cerevisiae deletion strains, locus YNL298W, strain CLA4, active compounds read low 1.05 | S. cerevisiae deletion strains, locus YNL307C, strain MCK1, active compounds read low 1 | S. cerevisiae deletion strains, locus YNL322C, strain KRE1 (second series), active compounds read low 1.05 | S. cerevisiae deletion strains, locus YNL322C, strain KRE1, active compounds read low 1.02 | S. cerevisiae deletion strains, locus YNR049C, strain mso1, active compounds read low 1.02 | S. cerevisiae deletion strains, locus YNR052C, strain pop2, active compounds read low 0.995 | S. cerevisiae deletion strains, locus YOL012C, strain htz1 1.12 | S. cerevisiae deletion strains, locus YOL147C, strain pex11, active compounds read low 1.03 | S. cerevisiae deletion strains, locus YOR001W, strain rrp6, active compounds read low 1.05 | S. cerevisiae deletion strains, locus YOR061W, strain CKA2, active compounds read low 1.02 | S. cerevisiae deletion strains, locus YOR069W, strain VPS5, active compounds read low 1.02 | S. cerevisiae deletion strains, locus YOR070C, strain gyp1, active compounds read low 1.01 | S. cerevisiae deletion strains, locus YOR080W, strain dia2, active compounds read low 1.02 | S. cerevisiae deletion strains, locus YOR083W, strain WHI5, active compounds read low 1.02 | S. cerevisiae deletion strains, locus YOR106W, strain vam3, active compounds read low 1.04 | S. cerevisiae deletion strains, locus YOR136W, strain idh2, active compounds read low 1.01 | S. cerevisiae deletion strains, locus YOR144C, strain elg1, active compounds read low 1 | S. cerevisiae deletion strains, locus YOR184W, strain ser1, active compounds read low 1 | S. cerevisiae deletion strains, locus YOR231W, strain MKK1, active compounds read low 0.99 | S. cerevisiae deletion strains, locus YOR265W, strain rbl2, active compounds read low 1.01 | S. cerevisiae deletion strains, locus YOR270C, strain vph1, active compounds read low 1.14 | S. cerevisiae deletion strains, locus YOR290C, strain snf2, active compounds read low 1.1 | S. cerevisiae deletion strains, locus YOR316C, strain cot1, active compounds read low 0.992 | S. cerevisiae deletion strains, locus YPL051W, strain arl3, active compounds read low 1.02 | S. cerevisiae deletion strains, locus YPL078C, strain atp4, active compounds read low 1.05 | S. cerevisiae deletion strains, locus YPL106C, strain sse1, active compounds read low 1.02 | S. cerevisiae deletion strains, locus YPL240C, strain hsp82, active compounds read low 1.02 | S. cerevisiae deletion strains, locus YPL241C, strain CIN2, active compounds read low 1.03 | S. cerevisiae deletion strains, locus YPL256C, strain CLN2, active compounds read low 0.984 | S. cerevisiae deletion strains, locus YPR119W, strain clb2, active compounds read low 1.01 | S. cerevisiae deletion strains, locus YPR141C, strain kar3, active compounds read low 1 | S. cerevisiae deletion strains, locus YPR163C, strain tif3, active compounds read low 1.01 | S. cerevisiae deletion strains, locus YPR167C, strain met16, active compounds read low 1.02 | S. cerevisiae deletion strains, strain wtn01, active compounds read low 1.01 | S. cerevisiae strains, strain wild type, active compounds read low 1.05
active: S. cerevisiae deletion strains, locus YKR091W, strain srl3, active compounds read low 1.11 [resistant] | S. cerevisiae deletion strains, locus YLL001W, strain dnm1, active compounds read low 1.18 [resistant] | S. cerevisiae deletion strains, locus YLR357W, strain rsc2, active compounds read low 1.45 [resistant]
